# Source: PubChem BioAssay (National Center for Advancing Translational Sciences (NCATS))
# D2 ag-1: HTS Assay for Allosteric Agonists of the Human D2 Dopamine Receptor: Primary Screen for Agonists. D(2) dopamine receptor (Homo sapiens), P14416. HEK293 T-REx D2 cells, calcium flux agonist mode. hit rate 0.53% among 340,000. activation, % at 2 µM;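 active means activation over 3 SD above normal in the single-dose calcium agonist read, cut at about 30% in these data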; further: 0% is about no effect
# Target sequence (P14416 whole entry, looked up): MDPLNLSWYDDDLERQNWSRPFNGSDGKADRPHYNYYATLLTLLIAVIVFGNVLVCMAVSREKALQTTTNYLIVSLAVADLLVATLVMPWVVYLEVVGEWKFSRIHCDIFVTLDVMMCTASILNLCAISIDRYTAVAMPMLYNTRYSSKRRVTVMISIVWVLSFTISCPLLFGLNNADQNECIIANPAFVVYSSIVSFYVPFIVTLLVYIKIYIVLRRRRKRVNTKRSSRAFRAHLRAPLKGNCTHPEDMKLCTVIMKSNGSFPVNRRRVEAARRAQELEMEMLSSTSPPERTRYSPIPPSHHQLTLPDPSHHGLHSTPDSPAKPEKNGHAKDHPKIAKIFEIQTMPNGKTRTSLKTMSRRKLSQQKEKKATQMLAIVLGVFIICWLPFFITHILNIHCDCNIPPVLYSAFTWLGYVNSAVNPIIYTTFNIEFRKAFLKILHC
#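 Calcium-flux readout, 1 cycle/sec over 180 s following compound pin transfer, in inducible HEK293 Trex D2 cells (force-coupled); dopamine controls included. Positive calcium responses during this window marked compounds as potential agonists.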
# D2 PAM-1: HTS Assay for Positive Allosteric Modulators of the Human D2 Dopamine Receptor: Primary Screen for Potentiators; D(2) dopamine receptor (Homo sapiens), P14416; HEK293 T-REx D2, calcium flux, EC20 dopamine potentiation; potentiation, % at 10 µM; hit rate 0.34% among 340,000;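 active means potentiation over 3 SD above the plate norm, cut at about 30% in these data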; further: 0% is about no effect
#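 Potentiation of an EC20 dopamine calcium response is measured in a force-coupled, tetracycline-inducible Hek293 Trex D2 line. Compound-only kinetic reads over 180 s flag agonists before dopamine addition.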
# D2 antagonist: HTS Assay for Allosteric Antagonists of the Human D2 Dopamine Receptor: Primary Screen for Antagonists; inhibition, % at 10 µM; AID 485344, 2010; HEK293 TREx D2 cells, calcium flux, dopamine EC80; hit rate 2% among 340,000; in the data active means inhibition above about 30%; inactive means below that, where a call was filed; further: 0% is about no effect
#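 Compounds are added to dye-loaded, induced HEK293 T-REx cells coupled to calcium release via D2; after a 3 min kinetic read an EC80 dopamine stimulus is given and fluorescence is recorded for 3 more min.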
# D2 ag-2: Beta-Arrestin HTS for Positive Allosteric Modulators of the Human D2 Dopamine Receptor: Agonists | D(2) dopamine receptor (Homo sapiens), P14416 | DiscoveRx PathHunter D2 beta-arrestin, luminescence, 90 min; 100% = 57 uM dopamine signal | activation, % (test concentration not listed) | hit rate 0.084% among 360,000; in the data active means activation above about 40%
#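 DiscoveRx PathHunter D2 beta-arrestin cells (2,100/well) attached overnight, then compound-stimulated 90 min at 37 C in HBSS/10 mM HEPES/0.1% Tween-20 buffer; beta-galactosidase complementation read by luminescence after 1 h at ambient temperature. Dopamine 57 uM final (EC100) as control.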
# D2 PAM-2: Beta-Arrestin HTS for Positive Allosteric Modulators of the Human D2 Dopamine Receptor: Potentiators; D(2) dopamine receptor (Homo sapiens), P14416; DiscoveRx D2 beta-arrestin cells, luminescence, 90 min; 100% = 57 uM dopamine signal; potentiation, % (test concentration not listed); hit rate 0.23% among 360,000; in the data active means potentiation above about 50%
#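 D2 cells co-treated with compound plus 50 nM dopamine (EC20) for 90 min at 37 deg C to detect potentiation. Beta-arrestin recruitment was read as enzyme-fragment luminescence after 1 h at ambient temperature. Full response was set by 57 uM dopamine.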
# The depositor's hits bear a star; nt = no result given. Compounds with a hit are over-represented: about 2.4% of the library has one in this group of screens.
SMILES,D2 ag-1,D2 PAM-1,D2 antagonist,D2 ag-2,D2 PAM-2
Cc1ccc(Cl)c(OCCN2CCCC(C)C2)c1 (stereo not drawn),2.6,-19.2,53.1*,-1.5,-26.6
Cc1cccc(-n2ncc(C(=O)Nc3ccc4c(c3)OCO4)c2C2CCN(C(=O)OC(C)(C)C)CC2)c1,0.3,-12.1,nt,nt,nt
O=C(CCCCCn1c(=O)[nH]c2ccsc2c1=O)N1CCCCC1,-0.9,6.3,8.5,-3.2,-6.9
COc1ccc(NC2=NC3(CCCCC3)N=C(N)N2)cc1,-0.4,17.5,-22.1,-1.6,-26.6
COc1ccc(NC(=O)Cc2ccccc2)cc1,1.0,9.9,-10.1,-3.9,-4.4
Cc1c(Cl)cccc1-c1ccc(CNc2ccc3[nH]c(=O)[nH]c3c2)o1,-1.9,8.2,nt,nt,nt
CCOC(=O)C1(C)CCCN1C(=O)c1ccc(N(C)C)cc1 (stereo not drawn),nt,nt,nt,1.4,-2.9
COc1ccc(-c2cc(C(F)(F)F)nc(SCCC(=O)Nc3ccc(OC)c(OC)c3)n2)cc1,-0.4,2.0,nt,nt,nt
CC(C)Sc1oc(-c2ccco2)nc1S(=O)(=O)c1ccccc1,-2.6,-2.7,32.7*,-2.6,-15.2
COc1ccc(C(CNC(=O)CSc2ccccc2F)N2CCOCC2)cc1 (stereo not drawn),1.9,12.4,2.7,-1.3,-5.0
O=C(CSc1nnc(-c2ccccc2)c(-c2ccccc2)n1)NCc1ccco1,0.4,6.5,40.0*,-3.2,-3.4
Nc1nccc(-c2ccc(-n3cccc3)cc2)n1,-0.2,49.6*,-5.9,-0.7,-7.6
Cc1nn(Cc2ccc([N+](=O)[O-])cc2)c(=O)n1-c1ccc(F)cc1,-0.2,17.3,-16.9,-2.9,-13.5
O=C(NC1CCCC1)C(c1ccncc1)N(Cc1cccs1)C(=O)c1csnn1 (stereo not drawn),-0.7,2.7,35.6*,-1.8,-12.2
FC(F)(F)c1cccc(N2CCN(Cc3cccnc3)CC2)c1,1.8,-18.5,75.8*,1.2,-33.6
CN(C(=O)c1cccc(NC(=O)Cc2ccc(NC(=O)C3CCN(S(=O)(=O)c4cccc([N+](=O)[O-])c4)CC3)cc2)c1)C1CCCCC1,nt,nt,nt,6.8,9.0
COc1cc(C(=O)NCc2nc(-c3ccc(Cl)cc3)no2)cc(OC)c1OC,-0.6,7.6,nt,nt,nt
CN(C)c1ccc(CNC(=O)c2ccc(NC(=O)N3CCCCc4ccccc43)cc2)cc1,0.3,-8.3,nt,nt,nt
CCc1noc(-c2ccc(N3CCCCC3)c([N+](=O)[O-])c2)n1,0.4,20.6,nt,nt,nt
S=C(Nc1ccc(Cl)cc1)NC1CCN(Cc2ccccc2)CC1,5.6,-22.3,69.4*,0.3,-30.6
Cc1ccc2oc(C(Cl)(Cl)Cl)cc(=O)c2c1,-0.5,-3.9,3.1,9.2,76.0*
Cc1ccc(SCC(=O)OCC(=O)NCc2cccs2)cc1C,0.2,6.6,-3.2,-6.3,-3.9
S=c1nc(-c2ccccc2)n(CCCN2CCOCC2)c2c1CCCC2,0.4,-4.2,-2.2,-2.5,-15.7
COc1ccc2cc(C(C)C(=O)N3CCC(C(N)=O)CC3)ccc2c1 (stereo not drawn),-2.2,32.3*,-15.7,0.0,-5.2
COc1ccc(NC(=O)c2ccco2)cc1NC(=O)c1cc(OC)c(OC)c(OC)c1,-0.7,-7.2,nt,nt,nt
CCOC(=O)C1CCN(S(=O)(=O)CCNC(=O)c2ccc(F)cc2)CC1,0.3,28.0,30.3*,2.4,5.0
Cc1ccc(OCCN2CCN(CC(O)Cn3c4ccccc4c4ccccc43)CC2)cc1 (stereo not drawn),62.7*,-30.9,62.7*,nt,nt
O=C(NCCCN1CCCC1=O)c1ccc2c(c1)NC(=O)C(N1CCOCC1)S2 (stereo not drawn),0.5,nt,32.9*,2.2,13.4
O=C(O)CC(NC(=O)C1CCCCC1)c1cc([N+](=O)[O-])ccc1Cl (stereo not drawn),0.3,2.8,-14.4,-4.7,-4.3
CC(=O)c1ccc(N2CCN(C(=O)C3CCCN(S(=O)(=O)c4ccc(Br)s4)C3)CC2)cc1 (stereo not drawn),-0.7,0.0,nt,nt,nt
